These results are taken from PubChem BioAssay AID651871 (Sanford-Burnham Center for Chemical Genomics, 2012).

In the test the test system is HL-1. Briefly: protection of cardiomyocytes from stress damage, SAR follow-up, cell-based, panel, H9c2 and HL-1, ATP luminescence, set 2 (AID 651871).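 Also: cells exposed to stressor for 2 h before ATP readout; reference of the scale not given here.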 The settings on record: H9c2/HL-1 cardiomyocytes, 2-deoxyglucose stress, with 2-deoxyglucose, run 6, at 19.8 µM (top of the series).

“And” between values parts separate entries of the source, which are not always exact repeats. Equal entries are not always repeated.

`COc1ccc2c(c1OC)C(=O)N1c3ccccc3C(=O)N(Cc3cccc(Cl)c3Cl)C21` (stereo unspecified): the activity (protection/inhibition) is 29.6% and 37.4%.
